Screening results (PubChem BioAssay)
ALOX12 inh – inhibitors of human 12S-lipoxygenase ALOX12 | AID 1671190 | P18054 | actives 1.1% (n = 580,000) | Potency, µM (doses to about 108 µM), for the others: at the top dose activity change, negative = inhibition, hits mostly inhibitors | purified 12hLO, xylenol orange hydroperoxide absorbance; also: % is scaled to controls: 0 for no effect and ±100 for the full control effect
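Purified human 12hLO (150 nM final) in 25 mM Hepes, 0.01% Triton X-100, pH 7.0 was preincubated 15 min at room temperature with compound. Then 40 uM arachidonic acid was added, 30 min. Hydroperoxide was read by Fe-XO absorbance ratio 573/405 nm.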
IDH1 R132H inh – blocks human mutant IDH1 R132H enzyme; O75874; IDH1-R132H enzyme, NADPH consumption, diaphorase/resazurin fluorescence; Potency, µM (top dose mostly 76.6 µM), inactives show at the highest dose activity change, negative = inhibition, most hits filed as inhibitors; actives 0.093% (n = 390,000); AID 602179; also: % is scaled to controls: 0 for no effect and ±100 for the full control effect; nearly all actives have a fitted effect of over 65% in size
Target sequence (O75874 whole entry R132H, stated change not applied): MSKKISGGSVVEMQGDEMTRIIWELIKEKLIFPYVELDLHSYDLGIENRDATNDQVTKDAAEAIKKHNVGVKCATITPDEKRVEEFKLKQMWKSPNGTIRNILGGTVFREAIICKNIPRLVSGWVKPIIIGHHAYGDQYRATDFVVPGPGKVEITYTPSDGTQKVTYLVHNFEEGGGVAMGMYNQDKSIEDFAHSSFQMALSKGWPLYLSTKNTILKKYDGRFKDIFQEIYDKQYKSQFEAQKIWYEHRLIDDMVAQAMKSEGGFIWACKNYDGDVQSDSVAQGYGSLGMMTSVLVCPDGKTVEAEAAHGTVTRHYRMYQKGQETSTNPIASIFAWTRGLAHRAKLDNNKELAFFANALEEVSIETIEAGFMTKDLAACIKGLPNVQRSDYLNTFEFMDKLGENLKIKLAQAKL
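IDH1-R132H (0.5 ug/mL dispensed) in pH 7.5 Tris buffer was preincubated 30 min with compound, then given a substrate mix of 0.016 mM NADPH and 2 mM alpha-KG for 80 min at room temperature; remaining NADPH was read by diaphorase/resazurin fluorescence.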
TrxR1 inh – blocks rat thioredoxin reductase 1; O89049; recombinant rTrxR1, NADPH fluorescence consumption, selenite substrate; Potency, µM (top dose mostly 114 µM), for inactives: at the top dose activity change, negative = inhibition, actives largely listed as inhibitors; actives 1% (n = 390,000); AID 588453; also: % is scaled to controls: 0 for no effect and ±100 for the full control effect; nearly all actives have a fitted effect of over 65% in size
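Rat TrxR1 (90 nM in the dispensed reagent) was pre-reduced with 400 uM NADPH for 5 min at room temperature, then incubated with compound for 15 min. After 400 uM selenite was added, NADPH fluorescence (Ex 340/Em 450 nm) was followed for 8 min.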
Apoferritin bind – candidate novel general anesthetic via apoferritin binding; actives 0.074% (n = 350,000); AID 485281; P02791; apoferritin/1-aminoanthracene competitive binding, fluorescence; Potency, µM (highest dose often 77.5 µM), inactives show at the top dose activity change, negative = displacement, hits mostly inhibitors; also: % is scaled to controls: 0 for no effect and ±100 for the full control effect; nearly all actives have a fitted effect of over 20% in size
Target sequence (P02791 2-175 limits assumed): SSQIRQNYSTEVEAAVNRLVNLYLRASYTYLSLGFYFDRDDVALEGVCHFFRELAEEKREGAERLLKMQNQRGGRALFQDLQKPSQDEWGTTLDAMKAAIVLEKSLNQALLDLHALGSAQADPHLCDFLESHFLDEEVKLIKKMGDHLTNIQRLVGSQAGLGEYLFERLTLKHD
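Apoferritin-based anesthetic binding model; compound displacement of fluorescent 1-AMA measured as endpoint fluorescence after 10 minutes at room temperature, scaled to free-ligand and complex controls.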
TrxR1 substrate – rat thioredoxin reductase 1 substrate activity; AID 588456; Potency, µM (titrated, usually from 114 µM), without a hit: at the top dose activity change, negative = substrate turnover; actives 0.01% (n = 390,000); purified TrxR1 substrate turnover, NADPH consumption readout; O89049; also: % is scaled to controls: 0 for no effect and ±100 for the full control effect; nearly all actives have a fitted effect of over 50% in size
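Rat TrxR1, dispensed at 90 nM, was prereduced with 400 uM NADPH (final) for 5 min at ~22 deg C, then incubated with compound 15 min before 400 uM selenite. A first-read NADPH fluorescence drop versus no-compound background flagged substrates.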
GRP78 ERSR act – ER stress response induction in glioma. actives 0.02% (n = 420,000). U87-MG GRP78 promoter luciferase reporter, 16 h. Potency, µM, inactives show at the top dose activation, usual class: activators. AID 602332; also: series mostly up to about 76 µM; % of control where 0% means no effect; nearly all actives have a fitted effect of over 35% in size
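ERSR induction read as luciferase luminescence (Bright-Glo, 10 min at room temperature) in stably transfected human U87-MG glioma cells exposed to compounds for 16 h, using GRP78 as sensor.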
* marks the source's active call; other numbers are inactive results; ? = inconclusive; · = no result shown; [ ] = remark or other dose. Most compounds without a hit are left out; they make up all but 1.7% or so of the library. Calls follow the shape of the dose curve; as a rule, active = well fitted curve in the direction sought with a large enough effect; inconclusive = small, poorly fitted or top-dose-only effect, or another doubt; inactive = no such curve, though single readings can be large; an effect the other way counts as inactive or inconclusive. Potency is read from the fitted curve at half-maximal effect.

SMILES	ALOX12 inh	IDH1 R132H inh	TrxR1 inh	Apoferritin bind	TrxR1 substrate	GRP78 ERSR act
Cc1cccc(C(=O)NC2CCN(C(=O)NCc3ccccc3)CC2)c1	?	-4.1%	25.1µM*	5.2%	0.5%[57.1 µM]	-7.7%
Cc1cc(CN2CCC3(CC2)CCN(Cc2c(C)n[nH]c2C)CC3CO)on1 (centres undefined)	0.6%	·	·	·	·	·
Fc1ccc(CN(Cc2cccs2)C2CC2)cc1	56.9%	·	·	·	·	·
Cc1cc(Sc2nnc(/N=C/N(C)C)s2)c2ccccc2n1	0.0%	0.0%	2.51µM*	1.4%	-3.4%	-14.5%
COc1ccc(-n2nnnc2SCC(=O)c2ccc(O)c(O)c2)cc1	4.47µM*	-9.2%	-5.2%	-4.5%	-5.1%	-1.0%
Cc1oc2c(c1C(=O)c1ccc(Cl)cc1)C(=O)C(=O)c1ccccc1-2	?	18.5%	2.4%	-14.6%	79.4µM*	5.1%
O[C@H]1C[C@H](c2ccc(Cl)cc2)N(Cc2cccs2)C[C@@H]1n1cc(-c2ccc(F)cc2)nn1	35.5µM*	-2.3%	·	·	·	-11.1%
CCN1CCC(N(Cc2ccco2)C(=O)Nc2cc(Cl)ccc2C(=O)OC)CC1	6.31µM*	·	·	·	·	·
COc1ccc(CN2CCc3ncc(C(=O)NCC4CC4)n3CC2)cn1	-15.1%[176 µM]	·	·	·	·	·
COc1cccc(NC(=O)CCc2ccc3c(c2)CN(S(C)(=O)=O)CCO3)c1	37.0%	·	·	·	·	·
COc1ccc(-c2cnc3c(NC=O)cc(-c4cc(OC)c(OC)c(OC)c4)cn23)cc1OC	-9.3%	·	·	·	·	-1.3%
O=S(=O)(c1ccc(-c2csc(-c3ccc(F)cc3)n2)cc1)N1CCOCC1	-28.2%	·	·	·	·	·
O=C(/C=C/c1ccc(O)cc1)c1ccccc1	0.7%	-5.0%	-12.7%	-4.4%	-9.3%	7.2%
O=C(NC(=S)Nc1ccc(S(=O)(=O)Nc2ncccn2)cc1)c1ccc(Br)cc1	20µM*	6.6%	20.3%[11.4 µM]	-1.9%	4.4%[11.4 µM]	-2.2%
COc1ccc(CN(C(=O)Cc2c[nH]c3ccccc23)C(C(=O)NC2CCCCC2)c2ccc(C)o2)cc1 (centres undefined)	?	-17.3%	9.3%	-9.6%	0.9%	-2.7%
COc1ccnc(N2CCN(CC3(O)CNCCOC3)CC2)n1 (centres undefined)	-19.6%	·	·	·	·	·
Oc1ccc(-c2nc3ccccn3c2Nc2ccc3c(c2)OCCO3)cc1	-20.4%	12.0%	-13.9%	-2.6%	60.8%	-4.6%
Cc1ccc(S(=O)(=O)NC(C(=O)Oc2ccc3ccc(=O)oc3c2)c2ccccc2)cc1 (centres undefined)	-20.5%	9.4%	50.1µM*	457.4%	258.6%	-2.7%
CN1C(=O)COC[C@@H]1[C@H](O)c1ccc(NC(=O)c2ccc(F)c(Cl)c2)cc1	28.2%[176 µM]	·	·	·	·	·
CCn1cc(SCC(=O)Nc2ccc(C)cc2)c2ccccc21	-17.8%	·	·	·	·	·
CC(C)NC(=S)N/N=C/C1=CCC2CC1C2(C)C (centres undefined)	35.5µM*	0.6%	-19.7%	-11.9%	-10.8%	-2.8%
Cc1cccc2c(C(=O)N(C)C(C)Cc3ccccn3)cc(-c3cnc(N)nc3)nc12 (centres undefined)	26.1%	·	·	·	·	·
Cc1ccccc1-c1nc(CN2CCN(C(=O)c3ccco3)CC2)c(C)o1	235.0%	1.1%	56.2µM*	-6.6%	-5.8%	-4.8%
COc1cccc(CNC(=O)CCS(=O)(=O)c2cccc3nsnc23)c1	0.0%	3.5%	-5.4%	-15.4%	-6.5%	-7.7%
CC(C)NC(=O)NC[C@H]1Cn2c(-c3ccc4c(c3)OCO4)cnc2CO1	-1.1%[176 µM]	·	·	·	·	·
SMILES	ALOX12 inh	IDH1 R132H inh	TrxR1 inh	Apoferritin bind	TrxR1 substrate	GRP78 ERSR act
O=C(CCc1ccccc1)NNC(=S)NC(=O)c1ccc(Cl)cc1	12.6µM*	-9.0%	?	-14.3%	3.7%	4.5%
Cc1ccc(Nc2nc(-c3ccc(O)c(O)c3)cs2)nc1	22.4µM*	-0.5%	-3.7%	?	3.6%	?
CC(=O)Nc1ccc(Cl)c(C(N)=O)c1	11.6%	-3.0%	9.9%	3.5%	6.2%	-1.4%
CCCN1C(=O)[C@@H]2[C@@H](CCN2C(=O)CSCC(=O)O)N(Cc2cccs2)C1=O	31.6µM*	·	·	·	·	·
Cc1cccc([C@H]2[C@@H]3C=CCC[C@@H]3C(=O)N2Cc2ccccc2)c1	28.2µM*	-9.0%	-14.4%	-8.2%[110 µM]	1.8%	-2.1%
CC(C)CC(=O)Nc1ccc(Nc2ccccc2)cc1	?	6.6%	15.2%	?	13.6%[57.1 µM]	1.6%
CC(C)(C)OC(=O)N1CCC(c2cc(=O)n3[nH]cc(C(=O)NC4CCCC4)c3n2)CC1	-15.9%	-30.5%	-0.3%	-12.6%	21.4%	-1.4%
c1cncc(-c2cncnc2NC2CCNCC2)c1	7.94µM*	·	·	·	·	-2.1%
CCn1c(SCc2noc(-c3ccc(Cl)cc3)n2)nnc1N1CCOCC1	15.3%	·	·	·	·	·
COCCN=C1Sc2nc3c(C)cccc3cc2CN1Cc1ccco1	31.6µM*	1.8%	?	-0.5%	11.0%[57.1 µM]	5.1%
Cc1cc(C)c(C)c(SCC(=O)Nc2oc(C)c3c(C)n[nH]c(=O)c23)c1C	25.1µM*	-1.8%	3.1%	·	-3.9%	-4.1%
Cc1[nH]c2ccccc2c1/C=C(\C#N)C(=O)NCC1CCCO1 (centres undefined)	-24.6%	16.6%	-4.5%	?	-9.9%	8.7%
Cn1ncc(S(=O)(=O)Cc2ccccc2)c(Br)c1=O	·	·	0.947µM*	·	20.8%[57.1 µM]	-14.7%
COc1ccc(NC(=O)CSc2nc(N3CCOCC3)c3c(c2C#N)CCCC3)cc1	-0.7%	·	·	·	·	·
COc1ccc(Oc2ncc3nc(-c4ccc(F)cc4)c(=O)n(Cc4cccs4)c3n2)cc1	0.0%	·	·	·	·	-7.0%
Cc1sc2nc(C3CC3)nc(N3CCN(C(=O)c4ccc(Cl)cc4)CC3)c2c1C	25.1µM*	-0.6%	21.1%[0.0914 µM]	5.6%	1.3%[57.1 µM]	-4.1%
Cc1ccc(-c2ccc(C(=O)NCc3ccc(Cl)cc3)o2)c2ccccc12	-29.3%	-0.8%[38.3 µM]	31.6µM*	?	11.6%	-1.3%
COc1cccc(NC(=O)CSc2nnc(COc3ccc4c(c3)CCCC4)o2)c1	14.1µM*	5.3%	-12.5%	-9.8%	-12.4%	-6.3%
CCOC(=O)c1cnc2c(Cl)c(Cl)ccc2c1NCCN1CCOCC1	16.4%	?	?	-3.5%	7.3%	-7.6%
N#CCSc1nc2c(cc1C#N)CCCC2	1.7%	0.4%	3.2%	-10.3%	3.2%	-4.6%
CNC(=O)[C@H]1C[C@H](Oc2ccccc2)CN1C(=O)Nc1ccccc1	49.3%	·	·	·	·	·
